Assay results reported in article PMC13494018.

B1: design_619_5728adc2-0aea-404f-92dd-a4575c53f550_149_dldesign_0_cycle1_af2pred (protein)
chain: SPAQEAARAEADRAAEAIAAFAKQIAAAASPELAKEVLAAAEKAAAALAAAKELPAEEARAATDAVWAAANRAAAAAMRQVLAQTT
B2: design_618_d4ffd631-0ea2-432e-ba0f-bd3d6297b2a0_2173_dldesign_0_cycle1_af2pred (protein)
chain: SSAKEKAKKLAEEAKKIADKAIAQAKALAADKGAANAVLLDAIKELSELAKKAYALDPAYADKINAYAQELVKQMAAIAG
B3: design_619_5728adc2-0aea-404f-92dd-a4575c53f550_175_dldesign_0_cycle1_af2pred (protein)
chain: AAAQQQAIGNAAIRTADIAMATAKKLIKEDPAKGKEVAEQAVGILEGAAKAAPSTAATLLAEAKKVKEETEKAIKEA
B4: design_618_d4ffd631-0ea2-432e-ba0f-bd3d6297b2a0_1628_dldesign_0_cycle1_af2pred (protein)
chain: AAQAQADQITKAAAEAAIKSAKAMVDINLESARKLAEVAADLGKAAPATAAEIKAAAKAVIEEADKKEAEKA
B5: design_618_d4ffd631-0ea2-432e-ba0f-bd3d6297b2a0_1745_dldesign_0_cycle1_af2pred (protein)
chain: SAARLAEQRARAAELRERAEEALKRAEQVEKKNPAAGAAVRALVRQALRQVELGLADPENAERYLDSARRNLEVAQGIIDATL
B6: design_619_5728adc2-0aea-404f-92dd-a4575c53f550_189_dldesign_0_cycle1_af2pred (protein)
chain: DPATVRGLAAMAALALQAGVTGGPEVGAANLRNVAKLAAARGTPEAAEIAKKAEEAAKEADNPEKVKEYQAYFEEIAKA
B7: design_618_d4ffd631-0ea2-432e-ba0f-bd3d6297b2a0_2000_dldesign_0_cycle1_af2pred (protein)
chain: RAAAVEAALAYARAVAETDASLEAARAAFERAKALLPEAPEAAGTLAGAALVAGSNPALGERLFAAGAARAA
B8: design_618_d4ffd631-0ea2-432e-ba0f-bd3d6297b2a0_2461_dldesign_0_cycle1_af2pred (protein)
chain: STAFFQEATKLIEEAGEVANRVPEVAPLANKAITAASKAMLAAAQGNEAAAKAYFDEAKKLLEEAKKKAKELLE
B9: design_619_5728adc2-0aea-404f-92dd-a4575c53f550_74_dldesign_0_cycle1_af2pred (protein)
chain: DLDAVIATGMLALGKANAALAAARAGTATAAELEAAAAEAEAAAALAAALAAQSSTMAWLAAQLKKAAAELRAAAAKLKA
B10: design_619_5728adc2-0aea-404f-92dd-a4575c53f550_130_dldesign_0_cycle1_af2pred (protein)
chain: DELFARLEELARALVEEAAKRSPELADIILESYEEGKKIAEELGFGPVTAIAIAAALALRRDPEAGALLRQVFVEVARAAIEAQ
B11: design_618_d4ffd631-0ea2-432e-ba0f-bd3d6297b2a0_2465_dldesign_0_cycle1_af2pred (protein)
chain: AAAAQAAAILAAAQQGINDTTALLEKYKDVATPETVALFNKALAYFSKAAALALRGTQPAEAAAALAKGQEEAKKGEELLKKEVE
B12: design_618_d4ffd631-0ea2-432e-ba0f-bd3d6297b2a0_2296_dldesign_0_cycle1_af2pred (protein)
chain: DKYATEAKKYAEEAEKLAKEAKKEAKKVGEAAKELAKQAEAAAKTAKIAAEGAEAATDPAARALALKVAEQAYKQAKKLLKEIKKL
B13: design_618_d4ffd631-0ea2-432e-ba0f-bd3d6297b2a0_2266_dldesign_0_cycle1_af2pred (protein)
chain: SADVELGKEKGKELAEKIKEAAKKGLKAGDPEAAGKEMNKIVQEAIKFAATLSPEAASVLLSIVIETAKEESAKLKAA
B14: design_618_d4ffd631-0ea2-432e-ba0f-bd3d6297b2a0_2309_dldesign_0_cycle1_af2pred (protein)
chain: AGLEIANKALQLAAEATAALKAAAKGTAAEVEALAKKYLDEAKKLKEQATTPQAKAAANIAISAVTTAKKAALAAVA
B15: design_618_d4ffd631-0ea2-432e-ba0f-bd3d6297b2a0_2243_dldesign_0_cycle1_af2pred (protein)
chain: AAAAATALAKATAEALVRSAERGNAETARKLAEVAKGLAEGEAAAGDEEAAKAAAEAAKKIEAIAKEKAA
B16: design_619_5728adc2-0aea-404f-92dd-a4575c53f550_103_dldesign_0_cycle1_af2pred (protein)
chain: SEAERYAEAAKKLAQVAKDIAAAFPANPELKKEAEKAKKYAEKAEKLVKEGGSAEEVLKEYEKARAALARATKLAIAA
B17: design_619_5728adc2-0aea-404f-92dd-a4575c53f550_132_dldesign_0_cycle1_af2pred (protein)
chain: AEAAAALAAAMRAATDAAVAEAATGTGEGIAKALHVANLARAAAEANPETAAEHRAYAERALAAAKAAQAAAIAAA
B18: design_618_d4ffd631-0ea2-432e-ba0f-bd3d6297b2a0_2235_dldesign_0_cycle1_af2pred (protein)
chain: EEDEKILESAKKMKEVAKDLAEYAKTSTAEVAKIAANSAEALARILKETAKESKKKEEIEKLAKEAEEYAKEAKETAKKK
B19: design_618_d4ffd631-0ea2-432e-ba0f-bd3d6297b2a0_2021_dldesign_0_cycle1_af2pred (protein)
chain: AALAAQGRAIARTMRIAVLNAATAAEAAAIADTFGTTLLNLADLASPEEQRAIVEATRAEAEEVAAENPEAGAAVAATAERLRAHVEA

target: CD276, Q5ZPR3
Sequence (Q5ZPR3 whole entry): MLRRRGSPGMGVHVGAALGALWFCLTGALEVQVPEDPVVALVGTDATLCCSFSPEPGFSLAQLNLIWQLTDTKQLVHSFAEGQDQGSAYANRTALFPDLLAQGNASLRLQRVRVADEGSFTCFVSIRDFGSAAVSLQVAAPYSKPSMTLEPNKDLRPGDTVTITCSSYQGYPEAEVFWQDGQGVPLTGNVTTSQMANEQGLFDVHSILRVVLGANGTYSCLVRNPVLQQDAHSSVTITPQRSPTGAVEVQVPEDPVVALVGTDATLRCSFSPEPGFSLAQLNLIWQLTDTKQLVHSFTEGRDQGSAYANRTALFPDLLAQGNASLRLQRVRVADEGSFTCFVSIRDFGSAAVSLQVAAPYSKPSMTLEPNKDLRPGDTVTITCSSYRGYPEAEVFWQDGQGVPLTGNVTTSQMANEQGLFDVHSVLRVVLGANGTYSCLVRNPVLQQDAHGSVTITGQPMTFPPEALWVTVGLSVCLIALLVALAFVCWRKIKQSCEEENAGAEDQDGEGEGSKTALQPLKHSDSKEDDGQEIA

Binding in a display sort, inactive:
B1 not found
B2 not found
B3 not found
B4 not found
B5 not found
B6 not found
B7 not found
B8 not found
B9 not found
B10 not found
B11 not found
B12 not found
B13 not found
B14 not found
B15 not found
B16 not found
B17 not found
B18 not found
B19 not found
